CASP6 VEID inh – caspase-6 (human) enzyme inhibition | 350,000 compounds, 0.53% hits | purified caspase-6, Z-VEID-R110 cleavage fluorescence | P55212 | inhibition, % at 12.5 µM;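 active means mean inhibition across replicates at least about 35%, with every replicate also reaching that limit, limit read from the data; inconclusive means only one of the two criteria met; inactive means neither criterion met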
NSD2 inh – blocks human histone methyltransferase NSD2; inhibition, % at 12.5 µM; 310,000 compounds, 0.54% hits; NSD2 peptide methylation, AlphaScreen, 120 min; O96028; AID 743445; in the data active means inhibition above about 50%
N-glyco inh – blocks N-linked glycosylation in D54 reporter cells; 360,000 compounds, 0.23% hits; reporter increase, % at 12.5 µM; D54 ERlucT glycosylation luciferase reporter, 24 h; percent of 100 nM tunicamycin response;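 active means mean luciferase reporter signal, scaled so untreated is 0 and the glycosylation-blocking control 100, at or above a set limit in every replicate; inconclusive means mean reaches the limit but not every replicate does; inactive means mean below the limit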;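 further: luciferase carries N-glycosylation sites so blocking glycosylation raises the light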
RAD52 anneal inh – RAD52 (human) annealing inhibition; recombinant RAD52 DNA annealing, FRET fluorescence; P43351; 360,000 compounds, 0.46% hits; inhibition, % at 18.7 µM;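 active means every replicate showing at least 50% inhibition; inconclusive means mean inhibition at least 50% but not in every replicate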
RAD54 inh – blocks human RAD54 Holliday junction branch migration. Q92698. FAM/BHQ fluorescence. inhibition, % at 10.4 µM. 360,000 compounds, 0.14% hits. AID 602329;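 active means mean normalized replicate activity at least 40 and at least half of replicates scoring 40 or more; inconclusive means only one of the two criteria met; inactive means mean below 40 and under half of replicates reaching 40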;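 further: inhibitors cause a drop in the FAM fluorescence signal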
Target sequence (Q92698 whole entry, looked up): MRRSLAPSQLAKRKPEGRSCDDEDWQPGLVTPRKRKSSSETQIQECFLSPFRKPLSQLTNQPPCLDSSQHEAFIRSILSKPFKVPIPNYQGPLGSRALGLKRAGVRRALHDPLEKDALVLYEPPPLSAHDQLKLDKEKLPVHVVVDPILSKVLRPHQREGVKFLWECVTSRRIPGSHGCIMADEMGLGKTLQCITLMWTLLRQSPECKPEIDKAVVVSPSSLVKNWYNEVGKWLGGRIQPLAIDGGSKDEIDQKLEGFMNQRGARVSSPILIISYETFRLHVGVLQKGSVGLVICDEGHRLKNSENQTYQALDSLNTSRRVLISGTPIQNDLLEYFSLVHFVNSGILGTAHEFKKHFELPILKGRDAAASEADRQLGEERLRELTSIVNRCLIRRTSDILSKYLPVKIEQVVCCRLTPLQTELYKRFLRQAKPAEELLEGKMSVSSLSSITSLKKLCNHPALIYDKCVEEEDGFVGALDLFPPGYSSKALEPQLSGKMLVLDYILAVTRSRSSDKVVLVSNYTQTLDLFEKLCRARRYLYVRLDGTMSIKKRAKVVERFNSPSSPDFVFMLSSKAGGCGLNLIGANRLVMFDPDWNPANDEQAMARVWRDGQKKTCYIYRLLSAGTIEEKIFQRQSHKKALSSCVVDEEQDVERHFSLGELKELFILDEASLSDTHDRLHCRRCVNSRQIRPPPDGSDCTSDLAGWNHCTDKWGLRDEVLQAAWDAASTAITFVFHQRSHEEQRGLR
DNA binder FP – DNA binding artifact in RAD52 counter-screen | shares compounds with RAD52 anneal inh | Salmon sperm DNA/acridine orange FP displacement | AC50, µM | 1,000 compounds, 8% hits | AID 652128;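 active means fitted half-maximal concentration for signal loss at or below twice the highest dose tested, in every separate run, actives reach about 64 µM in these data; inconclusive means runs disagree, or flat partial signal loss, or poor fit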
Numbers stand for hits; – = inactive; ? = inconclusive; · = no result shown. Shown are actives, neighbours in structure and some others; about 1.2% of the full set was active somewhere.

SMILES | CASP6 VEID inh | NSD2 inh | N-glyco inh | RAD52 anneal inh | RAD54 inh | DNA binder FP
CC(C)N1CCc2c(sc(NC(=O)c3nc4ccccc4s3)c2C(N)=O)C1 | – | – | – | 68.3 | · | –
O=C(c1cccc(F)c1)N1CC2(C1)[C@H](c1ccccc1)[C@@H](CO)N2C(=O)C1CCOCC1 | – | · | · | – | · | ·
COc1ccc(-c2csc(N(CCCN(C)C)C(=O)c3ccc(C)cc3)n2)cc1 | – | – | – | 53.6 | – | –
CCCC(=O)Nc1ccc2c(c1)OC[C@@H](C)N(C(=O)C1CCCC1)C[C@@H](C)[C@@H](OC)CN(C)C2=O | – | · | · | – | – | ·
CC(=O)C1C(=O)C=C(c2cccs2)CC1c1ccccc1 (stereo not given) | – | – | – | – | – | ·
CCOc1cc(/C=C/c2cccc[n+]2C)ccc1OCC(=O)Nc1ccc(C)cc1 | · | – | – | – | – | ·
CCN1CCN(CCCNC(=O)CS(=O)(=O)Cc2nc(-c3ccccc3C)oc2C)CC1 | – | – | – | – | – | ·
Cc1c2cnn(-c3ccccc3)c(=O)c2c(C)n1CCCC(=O)NCCN1CCN(C)CC1 | – | – | – | 58 | · | –
Cc1noc(C)c1NC(=O)Nc1ccc2c(c1)C(=O)N([C@@H](C)CO)C[C@@H](C)[C@H](CN(C)C(=O)c1ccccc1)OCCCC[C@@H](C)O2 | – | · | · | – | – | ·
O=C(c1ccccc1F)N1CC(=O)N2[C@H](C1)[C@@H](c1ccc(-c3cccnc3)cc1)[C@@H]2CO | – | · | · | – | · | ·
C[C@H](CO)N1C[C@H](C)[C@H](CN(C)C(=O)C2CCCCC2)OCCCC[C@H](C)Oc2ccc(NC(=O)CCC(F)(F)F)cc2C1=O | – | · | · | – | – | ·
O=C(Nc1nc(-c2ccco2)c(-c2ccco2)s1)c1ccc(F)cc1F | – | – | – | – | – | ·
C[C@@H]1CCCCO[C@@H](CN(C)S(=O)(=O)c2ccc(F)cc2)[C@H](C)CN([C@H](C)CO)C(=O)c2cc(NC(=O)C3CCCCC3)ccc2O1 | – | · | · | – | – | ·
Cc1ccc2c(c1)c1c(n2CC(O)CNC(C)(C)C)CCCC1 (stereo not given) | 65.1 | · | – | 52.2 | – | –
C[C@@H]1ON(C)[C@H]2C[C@H]3c4cc(-c5cc6ccccc6o5)ccc4CCN3C[C@@H]12 | – | · | · | 68.3 | · | –
COc1ccc(/C=C/C=O)cc1 | – | · | · | – | – | ·
CCOc1ccc2nc(NC3=NC(C)(C)C=C(C)N3)nc(C)c2c1 | · | – | – | · | – | ·
C[C@@H]1CCCCO[C@H](CN(C)C(=O)Cc2ccccc2)[C@@H](C)CN([C@@H](C)CO)C(=O)c2cc(NC(=O)Cc3ccccc3)ccc2O1 | – | · | · | – | – | ·
CN(C)S(=O)(=O)c1ccc(N2CCCC2)c(C(=O)Nc2nc(-c3ccc(F)c(F)c3)cs2)c1 | · | – | – | · | · | ·
CC(=O)N(CCN(C)C)c1nc2cc3c(cc2s1)OCCO3 | – | – | – | 55 | – | –
C=CC(=O)Nc1cccc(Oc2ccnc3[nH]ccc23)c1 | · | · | – | · | – | ·
C[C@@H]1CN([C@H](C)CO)C(=O)c2cccc(NS(=O)(=O)c3ccc(F)cc3)c2O[C@@H]1CN(C)S(=O)(=O)c1cccs1 | – | · | · | – | – | ·
CCn1c(C)nc2cc(N)ccc21 | – | – | – | 93.2 | · | –
CC(=O)OCn1ncc(N2CCOCC2)c(Br)c1=O | – | – | – | 94 | – | –
COc1ccc(-c2csc(N(CCCN(C)C)C(=O)c3ccc(Br)cc3)n2)cc1 | – | – | – | 58.1 | – | –
SMILES | CASP6 VEID inh | NSD2 inh | N-glyco inh | RAD52 anneal inh | RAD54 inh | DNA binder FP
CN/C(=C/[N+](=O)[O-])NCCSCc1ccc(CN(C)C)o1 | – | · | – | 54.8 | – | –
COc1ccc(C(=O)/C=C2/C(=O)Nc3ccccc32)cc1 | – | – | ? | – | – | ·
CCOc1ccc2[nH]c3c(c2c1)CNCC3 | – | – | – | 55.2 | – | –
O=C(Nc1ccccc1Cl)N1[C@@H]2CNC[C@H]1C2c1ccc(-c2ccccc2)cc1 (stereo not given in full) | – | · | · | – | · | ·
CCCCCCCCCCOC(=O)Cn1c(COc2ccc(Cl)cc2)[n+](C)c2ccccc21 | – | – | – | 76.5 | 56.9 | –
COc1cccc(CNc2ccccn2)c1O | – | – | – | – | – | ·
Cc1cc(/C=C2\Sc3ccccc3N2C)cc(C)[n+]1CC1CCCO1 (stereo not given) | – | – | 38 | 51 | · | –

Screens: PubChem, Broad Institute
